In PubChem BioAssay (NCI):
Compounds without any hit were thinned out: in the full panel of roughly 83,000, 20% have a hit.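 In brief: 96-well plates, 48 h treatment, single concentration, percent growth endpoint.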 A number with no mark means an inactive call. Activity calls are given as the source filed them. How the source made its calls: active means growth percent below 10; inactive means the rest.

Assays:
Test in all cases: NCI-60 one-dose screen, 48 h (100 = growth as untreated, 0 = no growth, -100 = all killed)
Details in all cases: 10 µM unless noted
MOLT-4 leukemia = system: MOLT-4 leukemia
SR leukemia = system: SR leukemia
RPMI-8226 leukemia = system: RPMI-8226 leukemia
OVCAR-8 ovarian = system: OVCAR-8 ovarian
OVCAR-5 ovarian = system: OVCAR-5 ovarian
OVCAR-4 ovarian = system: OVCAR-4 ovarian
SK-OV-3 ovarian = system: SK-OV-3 ovarian
IGROV1 ovarian = system: IGROV1 ovarian
OVCAR-3 ovarian = system: OVCAR-3 ovarian
HS 578T breast = system: HS 578T breast
NCI/ADR-RES ovarian = system: NCI/ADR-RES ovarian
T-47D breast = system: T-47D breast
BT-549 breast = system: BT-549 breast
MDA-MB-435 melanoma = system: MDA-MB-435 melanoma
SW-620 colon = system: SW-620 colon
MCF7 breast = system: MCF7 breast
HCT-116 colon = system: HCT-116 colon
HCC-2998 colon = system: HCC-2998 colon
KM12 colon = system: KM12 colon

Structure (SMILES)	growth (MOLT-4 leukemia)	growth (SR leukemia)	growth (RPMI-8226 leukemia)	growth (OVCAR-8 ovarian)	growth (OVCAR-5 ovarian)	growth (OVCAR-4 ovarian)	growth (SK-OV-3 ovarian)	growth (IGROV1 ovarian)	growth (OVCAR-3 ovarian)	growth (HS 578T breast)	growth (NCI/ADR-RES ovarian)	growth (T-47D breast)	growth (BT-549 breast)	growth (MDA-MB-435 melanoma)	growth (SW-620 colon)	growth (MCF7 breast)	growth (HCT-116 colon)	growth (HCC-2998 colon)	growth (KM12 colon)
CC[C@H](C)[C@H](NC(=O)[C@H]1CCCCN1C)C(=O)N(C)[C@H](CCc1nc(C(=O)N[C@@H](Cc2ccccc2)C[C@H](C)C(=O)OC)cs1)C(C)C	15%	13.2%	15.5%	23.2%	49.3%	43.6%	8.81% (active)	26.8%	-18.6% (active)	39.2%	29.2%	59.3%	-8.87% (active)	-39.4% (active)	28%	20.5%	1.83% (active)	20.7%	15.8%
CC[C@H](C)[C@H](NC(=O)[C@H]1CCCCN1C)C(=O)N(C)[C@H](CC(=O)c1nc(C(=O)N[C@@H](Cc2ccccc2)C[C@H](C)C(=O)O)cs1)C(C)C	64.4%	27.8%	43.2%	96.9%	107%	106%	91.5%	76.5%	55.8%	72.2%	113%	64.8%	63%	15.5%	50.2%	23.1%	77.3%	87.9%	65.1%
CC(C)COC(C[N+](=O)[O-])C(Cl)(Cl)Cl (centres undefined)	103%	94.7%	116%	101%	109%	101%	106%	103%	115%	119%	94.2%	111%	106%	111%	107%	98.8%	111%	102%	104%
Cc1cc(N(CCCl)CCCl)ccc1C=Nc1ccc(-c2csc(Cc3ccccc3)n2)cc1	27.2%	27.2%	58.5%	65%	54.4%	64%	56%	61.7%	75.2%	106%	61.6%	45.3%	69%	78.3%	83.2%	44.5%	77%	71.7%	89.8%
CNC(=O)Oc1cccc(C(F)(F)F)c1	97.1%	111%	87.4%	87.6%	114%	114%	108%	120%	125%	121%	109%	98.9%	108%	126%	104%	109%	107%	113%	110%
COc1ccc([As]=[As]c2ccc(OC)c(NCS(=O)(=O)O)c2)cc1NCS(=O)(=O)O (centres undefined)	-0.189% (active)	-1.51% (active)	-13% (active)	44%	63.8%	14.9%	91.6%	5.53% (active)	9.01% (active)	6.44% (active)	73.7%	-41.9% (active)	-12.1% (active)	48.8%	-1.05% (active)	-67.5% (active)	-60.2% (active)	57.5%	72.9%
[Cl][Hg][c]1cc(Br)cc(Br)c1	0.93% (active)	-16.6% (active)	23%	70.4%	118%	48.5%	86.3%	16.5%	-7.88% (active)	30.3%	81.1%	27.5%	48%	58.2%	29%	15.1%	64%	85.4%	70.4%
COC(=O)[C@@H](C[C@H](Cc1ccccc1)NC(=O)c1csc([C@@H](C[C@H](C(C)C)N(C)C(=O)[C@@H](NC(=O)[C@H]2CCCCN2C)C(C)C)OC(C)=O)n1)NC(=O)OCc1ccccc1	11.8% [9.5 µM]	-23.3% [9.5 µM] (active)	-9.01% [9.5 µM] (active)	13.3% [9.5 µM]	42.2% [9.5 µM]	46.2% [9.5 µM]	12.4% [9.5 µM]	13.2% [9.5 µM]	-23.7% [9.5 µM] (active)	12.9% [9.5 µM]	13.9% [9.5 µM]	78.8% [9.5 µM]	-28% [9.5 µM] (active)	-36% [9.5 µM] (active)	26.1% [9.5 µM]	27.8% [9.5 µM]	1.64% [9.5 µM] (active)	19.5% [9.5 µM]	1.08% [9.5 µM] (active)
C#C[C@]1(OC(=O)CCCCCC)CC[C@H]2[C@@H]3CCC4=CC(=O)CC[C@@H]4[C@H]3CC[C@@]21C	26.1%	17.5%	1.02% (active)	51.9%	65.4%	53.6%	55.1%	42.5%	73%	72%	40.3%	37.8%	34.1%	18.3%	28.1%	76%	12%	49.9%	29.2%
Fc1ccc2c(c1)c(-c1nc(-c3c[nH]c4ncccc34)cs1)cn2CCN1CCOCC1	35.4%	39.7%	29%	33.5%	89.8%	44.7%	87.2%	21.5%	59.5%	53.8%	33.6%	7.41% (active)	49.6%	21.5%	62.9%	29.7%	52.6%	92.9%	32.2%
COC(=O)[C@H](Cc1ccccc1)NNC(=O)c1csc([C@@H](C[C@H](C(C)C)N(C)C(=O)[C@@H](NC(=O)[C@H]2CCCCN2C)C2CC2)OC(C)=O)n1	7.86% (active)	5.77% (active)	7.38% (active)	24.1%	32.5%	41.3%	19.8%	27.4%	4.06% (active)	9.52% (active)	32.9%	37.7%	-0.476% (active)	-55.8% (active)	24.4%	16.3%	1.19% (active)	10.8%	5.13% (active)
ClCCN(CCCl)c1nc(Cl)c(C2CC(c3ccccc3)=NN2c2cc(Cl)cc(Cl)c2)s1 (centres undefined)	101%	112%	108%	100%	102%	96.9%	105%	101%	103%	102%	103%	97.8%	107%	109%	98.5%	97.5%	98.1%	105%	100%
CC(=O)c1ccc(C(=O)NCC2CCC3(CC2)OOC2(CCCCC2)OO3)cc1	63.4%	39%	69.3%	84.6%	70%	75.4%	99.6%	12.2%	83%	102%	17.4%	53.9%	91.9%	88%	22.1%	81.7%	79%	108%	69.7%
c1cnc2[nH]cc(-c3csc(-c4cn(CCCCN5CCOCC5)c5ccccc45)n3)c2c1	13.1%	-20.1% (active)	32.6%	60.6%	72.5%	74.8%	81.1%	34.9%	59.8%	54.9%	69.4%	36.1%	79.6%	24.4%	18.1%	25.1%	40.3%	56.9%	24.1%
Cc1ccc(C(Cc2ccccc2)NCCO)cc1 (centres undefined)	88.2%	105%	92%	103%	55.4%	94.7%	75.8%	103%	100%	97.8%	100%	67.7%	69.3%	99.1%	104%	93.4%	90%	99.9%	90%
CC(C)=CCc1c(O)c(C(=O)CC(C)C)c(O)c2c(-c3ccccc3)cc(=O)oc12	38.5%	41.5%	8.71% (active)	47.6%	84.9%	68.7%	60.9%	62.9%	33.9%	47%	35.6%	33.4%	30.4%	57.1%	48.5%	28.3%	36.8%	42.4%	41%
